This note sets out measurements from PubChem BioAssay (NCATS).

Where “and” joins values, the source holds several entries; their conditions need not be identical. Identical values can stand only once. Records with an inconclusive call do not appear. Calls of active or inactive are those of the source.

One test can be described thus: qHTS assay for small molecule agonists of the antioxidant response element (ARE) signaling pathway (AID 651741; active = well fitted activation curve with a large enough effect in the signal ratio; the % refers to the signal ratio; note: potency is the fitted concentration of half-maximal effect; for activation: % of control where 0% means no effect). The conditions noted are these: HepG2 ARE-bla reporter, beta-lactamase FRET ratio, 16 h; series mostly up to 96 µM; activation: at the top concentration. The method, boiled down:
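HepG2 ARE-bla cells plated at 2,000 cells/well and incubated 5 h at 37 C/5% CO2 received 23 nL compound in DMSO. After 16 h at 37 C, LiveBLAzer B/G FRET substrate was applied for 2 h at room temperature and fluorescence read.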
A general note: Quantitative high-throughput screening tests each substance at several concentrations.
`Nc1ccn([C@H]2CS[C@@H](CO)O2)c(=O)n1`: the “activation” value was 0.771% (inactive).

In the case of `CCCCC/C=C\C/C=C\CCCCCCCC(=O)O`, the Potency result is “inactive”.

For the compound `CCCCCCCC(=O)O`, the “activation” value was 1.08% (inactive).

As to `CCCCCCCC/C=C\CCCCCCCC(=O)O`, the Potency entry was “inactive”.

Take `CC(O)CO` (stereo not given): the Potency entry was “inactive”.

For the compound `O=S(=O)(O)O`, the “activation” value was 8.81% (inactive).

Take `CCCCC(CC)COC(=O)CC(C(=O)OCC(CC)CCCC)S(=O)(=O)O` (stereo not given): the Potency was 43.3 µM (active).

On to `CC1=C(/C=C/C(C)=C/C=C/C(C)=C/CO)C(C)(C)CCC1`, for which the Potency is 68.6 µM (active) and 42.2 µM (active).

With `CC(C)=O`, the “activation” value was -0.857% (inactive).

On to `IC(I)I`, for which the Potency is 68.6 µM (active).

Take `CCOc1ccc2c(c1)C(C)=CC(C)(C)N2`: the Potency is 27.3 µM (active).

A further test is described as follows: qHTS assay for small molecule activators of the p53 signaling pathway (AID 651743; active = well fitted activation curve with a large enough effect in the signal ratio, not every such curve was filed as active; the % refers to the signal ratio; note: potency is the fitted concentration of half-maximal effect; for activation: % of control where 0% means no effect). The settings on record: HCT-116 p53RE-bla, beta-lactamase FRET ratio, 16 h; activation: hits give high values. A digest of the protocol:
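HCT-116 p53RE-bla, 4,000 cells/well; 5 h settle; cpd/DMSO 16 h, 37 C; LiveBLAzer B/G 2 h RT; fluorescence intensity.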
As to `CC1=CCC(C(C)(C)O)CC1` (stereo not given), the activation was -5.6% (inactive).

Take `O=CCCCC=O`: the Potency was 35.5 µM (active).

As for `Nc1ccn([C@H]2CS[C@@H](CO)O2)c(=O)n1`, the activation is -1.09% (inactive).

`CCCCC/C=C\C/C=C\CCCCCCCC(=O)O`: the activation was 1.23% (inactive) and -4.95% (inactive).

As to `CCCCCCCC(=O)O`, the activation is -2.15% (inactive) and 0.705% (inactive).

As to `CCCCCCCC/C=C\CCCCCCCC(=O)O`, the activation was 0.394% (inactive) and 0.396% (inactive).

Turning to `O=C(O)CCC(=O)C(=O)O`, the activation was -2.86% (inactive).

`CC(O)CO` (stereo not given): the activation was 0.0778% (inactive) and -3.92% (inactive).

Take `CCCCC(CC)COC(=O)CC(C(=O)OCC(CC)CCCC)S(=O)(=O)O` (stereo not given): the activation is 1.7% (inactive).

In the case of `CC1=C(/C=C/C(C)=C/C=C/C(C)=C/CO)C(C)(C)CCC1`, the activation is -4.27% (inactive) and -5.83% (inactive).

On to `CC(C)=O`, for which the activation is -0.255% (inactive).

As to `IC(I)I`, the activation is -2.94% (inactive) and -3.68% (inactive).

In the case of `CCOc1ccc2c(c1)C(C)=CC(C)(C)N2`, the activation is 3.65% (inactive).

For `CC1(C)C(C=C(Cl)Cl)C1C(=O)OCc1cccc(Oc2ccccc2)c1` (stereo not given), the activation was -1.26% (inactive) [middle of 4 runs].

For `CCOC(C)=O`, the activation is -1.83% (inactive).

A short description of another test: qHTS assay for small molecule activators of the nuclear factor-kappa B (NF-kB) signaling pathway (AID 651749; active = well fitted activation curve with a large enough effect in the signal ratio; the % refers to the signal ratio; note: % of control where 0% means no effect). The conditions noted are these: NF-kB-bla ME-180 cells, beta-lactamase FRET ratio, 16 h; hits give high values. A digest of the protocol:
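Incubation lasted 16 hr at 37C in 5% CO2 after 23 nL compound addition to ME-180 NF-kB-bla cells. Activation appears as beta-lactamase-mediated FRET loss.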
On to `CC1=CCC(C(C)(C)O)CC1` (stereo not given), for which the activation is -1.34% (inactive).

As to `O=CCCCC=O`, the activation was 3.18% (inactive).

For `Nc1ccn([C@H]2CS[C@@H](CO)O2)c(=O)n1`, the activation was -1.13% (inactive).

For the compound `O=C(O)CCC(=O)C(=O)O`, the activation is 0.211% (inactive).

Take `CC(O)CO` (stereo not given): the activation was 3.41% (inactive) and -1.36% (inactive).

With `CCCCC(CC)COC(=O)CC(C(=O)OCC(CC)CCCC)S(=O)(=O)O` (stereo not given), the activation was -3.42% (inactive).

As for `CC1=C(/C=C/C(C)=C/C=C/C(C)=C/CO)C(C)(C)CCC1`, the activation was -0.416% (inactive) and -2.98% (inactive).

With `CC(C)=O`, the activation was 2.82% (inactive).

With `CCOC(C)=O`, the activation was -0.483% (inactive).
